PubChem BioAssay AID1159580 (chemical genetic matrix, 2015)
Screen size: about 5,500 compounds; about 2,000 (36%) were called active. Another 18% or so got no clear call; they are omitted. No stated cut-off is given here; in the data, active means normalized growth mostly below about 0.91 (no sharp cut-off); inconclusive means no clear call, values can overlap the other calls; inactive means mostly above about 0.92. This is one part of the list.

Assay: chemical genetic growth profiling, strain panel (AID 1159580);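 further: tested at 20 µM; growth read once vehicle control cultures reached saturation at 30 °C; 1 = growth at the plate median or of vehicle wells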
Details: growth OD
[1] = S. cerevisiae deletion strains, locus YJR075W, strain HOC1, stronger effect = lower value
[2] = S. cerevisiae deletion strains, locus YNL322C, strain KRE1, stronger effect = lower value
[3] = S. cerevisiae deletion strains, locus YPL055C, strain LGE1, stronger effect = lower value
[4] = S. cerevisiae deletion strains, locus YDL101C, strain DUN1, stronger effect = lower value
[5] = S. cerevisiae deletion strains, locus YHR030C, strain SLT2, stronger effect = lower value

Measured: normalized growth

Oc1ccc2c3c1O[C@H]1c4oc5ccccc5c4C[C@@]4(O)C(C2)N(CC2CC2)CCC314 (stereo partly drawn)
inactive: S. cerevisiae deletion strains, locus YAL040C, strain CLN3, stronger effect = lower value 1.01 | S. cerevisiae deletion strains, locus YCL061C, strain MRC1 (second series), stronger effect = lower value 1 | S. cerevisiae deletion strains, locus YDR363W, strain ESC2, stronger effect = lower value 0.994 | S. cerevisiae deletion strains, locus YER002W, strain NOP16, stronger effect = lower value 0.988 | [1] 0.99 | S. cerevisiae deletion strains, locus YMR307W, strain GAS1, stronger effect = lower value 0.988 | S. cerevisiae deletion strains, locus YNL175C, strain NOP13, stronger effect = lower value 1.01 | S. cerevisiae deletion strains, locus YNL197C, strain WHI3, stronger effect = lower value 1.01 | S. cerevisiae deletion strains, locus YNL224C, strain SQS1, stronger effect = lower value 1 | [2] 0.993 | S. cerevisiae deletion strains, locus YOR083W, strain WHI5 (second series), stronger effect = lower value 1.01 | [3] 0.975

O=C(O)c1cc(C(F)(F)F)ccc1F
inactive: S. cerevisiae deletion strains, locus YAL013W, strain DEP1, stronger effect = lower value 0.999 | S. cerevisiae deletion strains, locus YBR229C, strain ROT2, stronger effect = lower value 0.982 | [4] 0.961 | S. cerevisiae deletion strains, locus YDL134C, strain PPH21, stronger effect = lower value 0.989 | S. cerevisiae deletion strains, locus YDR150W, strain NUM1, stronger effect = lower value 1 | S. cerevisiae deletion strains, locus YEL061C, strain CIN8, stronger effect = lower value 0.997 | S. cerevisiae deletion strains, locus YGR078C, strain PAC10, stronger effect = lower value 0.975 | S. cerevisiae deletion strains, locus YGR229C, strain SMI1, stronger effect = lower value 1 | [5] 0.964 | S. cerevisiae deletion strains, locus YHR087W, strain rtc3, stronger effect = lower value 0.973 | S. cerevisiae deletion strains, locus YJL187C, strain SWE1, stronger effect = lower value 0.998 | S. cerevisiae deletion strains, locus YJR043C, strain POL32, stronger effect = lower value 0.995 | [1] 1 | S. cerevisiae deletion strains, locus YKL190W, strain CNB1, stronger effect = lower value 1 | S. cerevisiae deletion strains, locus YLR039C, strain RIC1, stronger effect = lower value 0.991 | S. cerevisiae deletion strains, locus YLR058C, strain SHM2 (second series), stronger effect = lower value 0.983 | S. cerevisiae deletion strains, locus YLR085C, strain ARP6, stronger effect = lower value 1.02 | S. cerevisiae deletion strains, locus YLR262C, strain YPT6, stronger effect = lower value 0.979 | S. cerevisiae deletion strains, locus YML094W, strain GIM5, stronger effect = lower value 0.916 | S. cerevisiae deletion strains, locus YMR219W, strain ESC1, stronger effect = lower value 0.999 | S. cerevisiae deletion strains, locus YMR263W, strain SAP30, stronger effect = lower value 1.01 | S. cerevisiae deletion strains, locus YNL153C, strain GIM3, stronger effect = lower value 1.02 | S. cerevisiae deletion strains, locus YNL298W, strain CLA4 (second series), stronger effect = lower value 0.996 | [2] 0.99 | S. cerevisiae deletion strains, locus YNR030W, strain Alg12, stronger effect = lower value 0.982 | S. cerevisiae deletion strains, locus YOL006C, strain TOP1, stronger effect = lower value 0.987 | [3] 1.01 | S. cerevisiae deletion strains, locus YPL241C, strain CIN2, stronger effect = lower value 0.929 | S. cerevisiae deletion strains, locus YPR135W, strain CTF4, stronger effect = lower value 0.905 | S. cerevisiae strains, strain wild type, stronger effect = lower value 0.979

O=S(=O)(Nc1cc(C(F)(F)F)ccc1F)c1cc(C(F)(F)F)ccc1Cl
inactive: S. cerevisiae deletion strains, locus YAR019C, strain CDC15, stronger effect = lower value 0.942 | S. cerevisiae deletion strains, locus YBL105C, strain PKC1, stronger effect = lower value 0.947 | S. cerevisiae deletion strains, locus YBR135W, strain CKS1, stronger effect = lower value 0.937 | S. cerevisiae deletion strains, locus YBR136W, strain MEC1, stronger effect = lower value 0.943 | S. cerevisiae deletion strains, locus YBR160W, strain CDC28, stronger effect = lower value 0.931 | S. cerevisiae deletion strains, locus YDL017W, strain CDC7, stronger effect = lower value 0.944 | S. cerevisiae deletion strains, locus YDL028C, strain MPS1, stronger effect = lower value 0.941 | [4] 0.969 | S. cerevisiae deletion strains, locus YDL108W, strain KIN28, stronger effect = lower value 0.949 | S. cerevisiae deletion strains, locus YDL132W, strain cdc53, stronger effect = lower value 0.945 | S. cerevisiae deletion strains, locus YDL214C, strain PRR2, stronger effect = lower value 0.905 | S. cerevisiae deletion strains, locus YDR052C, strain DBF4, stronger effect = lower value 0.957 | S. cerevisiae deletion strains, locus YDR054C, strain cdc34, stronger effect = lower value 0.94 | S. cerevisiae deletion strains, locus YDR226W, strain ADK1, stronger effect = lower value 0.95 | S. cerevisiae deletion strains, locus YDR477W, strain SNF1, stronger effect = lower value 0.917 | S. cerevisiae deletion strains, locus YER123W, strain YCK3, stronger effect = lower value 0.868 | S. cerevisiae deletion strains, locus YER133W, strain GLC7, stronger effect = lower value 0.923 | S. cerevisiae deletion strains, locus YFL009W, strain cdc4, stronger effect = lower value 0.939 | S. cerevisiae deletion strains, locus YFL029C, strain CAK1, stronger effect = lower value 0.941 | S. cerevisiae deletion strains, locus YFR003C, strain YPI1, stronger effect = lower value 0.946 | S. cerevisiae deletion strains, locus YFR019W, strain FAB1, stronger effect = lower value 0.894 | S. cerevisiae deletion strains, locus YFR028C, strain CDC14, stronger effect = lower value 0.939 | S. cerevisiae deletion strains, locus YGR040W, strain KSS1, stronger effect = lower value 0.905 | S. cerevisiae deletion strains, locus YGR052W, strain FMP48, stronger effect = lower value 0.831 | S. cerevisiae deletion strains, locus YGR092W, strain DBF2, stronger effect = lower value 0.82 | S. cerevisiae deletion strains, locus YHR079C, strain IRE1, stronger effect = lower value 0.824 | S. cerevisiae deletion strains, locus YHR082C, strain KSP1, stronger effect = lower value 0.771 | S. cerevisiae deletion strains, locus YHR205W, strain SCH9, stronger effect = lower value 0.887 | S. cerevisiae deletion strains, locus YIL147C, strain SLN1, stronger effect = lower value 0.95 | S. cerevisiae deletion strains, locus YJL095W, strain BCK1, stronger effect = lower value 0.886 | S. cerevisiae deletion strains, locus YJL128C, strain PBS2, stronger effect = lower value 0.911 | S. cerevisiae deletion strains, locus YJL157C, strain FAR1, stronger effect = lower value 0.904 | S. cerevisiae deletion strains, locus YJR016C, strain ILV3, stronger effect = lower value 0.941 | S. cerevisiae deletion strains, locus YJR066W, strain TOR1 (second series), stronger effect = lower value 0.904 | S. cerevisiae deletion strains, locus YJR066W, strain TOR1, stronger effect = lower value 0.82 | S. cerevisiae deletion strains, locus YKL048C, strain ELM1, stronger effect = lower value 0.852 | S. cerevisiae deletion strains, locus YKL067W, strain YNK1, stronger effect = lower value 0.905 | S. cerevisiae deletion strains, locus YKL101W, strain HSL1, stronger effect = lower value 0.88 | S. cerevisiae deletion strains, locus YKL193C, strain SDS22, stronger effect = lower value 0.938 | S. cerevisiae deletion strains, locus YKL203C, strain TOR2, stronger effect = lower value 0.933 | S. cerevisiae deletion strains, locus YLR133W, strain CKI1, stronger effect = lower value 0.902 | S. cerevisiae deletion strains, locus YLR403W, strain SFP1, stronger effect = lower value 0.902 | S. cerevisiae deletion strains, locus YML070W, strain DAK1, stronger effect = lower value 0.864 | S. cerevisiae deletion strains, locus YMR001C, strain CDC5, stronger effect = lower value 0.943 | S. cerevisiae deletion strains, locus YMR205C, strain PFK2 (second series), stronger effect = lower value 0.925 | S. cerevisiae deletion strains, locus YMR277W, strain FCP1, stronger effect = lower value 0.944 | S. cerevisiae deletion strains, locus YNL006W, strain LST8, stronger effect = lower value 0.936 | S. cerevisiae deletion strains, locus YNL020C, strain ARK1, stronger effect = lower value 0.882 | S. cerevisiae deletion strains, locus YNL161W, strain CBK1, stronger effect = lower value 0.939 | S. cerevisiae deletion strains, locus YNL183C, strain NPR1, stronger effect = lower value 0.808 | S. cerevisiae deletion strains, locus YNL207W, strain RIO2, stronger effect = lower value 0.937 | S. cerevisiae deletion strains, locus YNL222W, strain SSU72, stronger effect = lower value 0.938 | S. cerevisiae deletion strains, locus YNL307C, strain MCK1 (second series), stronger effect = lower value 0.861 | S. cerevisiae deletion strains, locus YOL078W, strain AVO1, stronger effect = lower value 0.935 | S. cerevisiae deletion strains, locus YOL136C, strain PFK27, stronger effect = lower value 0.858 | S. cerevisiae deletion strains, locus YOR061W, strain CKA2, stronger effect = lower value 0.908 | S. cerevisiae deletion strains, locus YOR119C, strain RIO1, stronger effect = lower value 0.951 | S. cerevisiae deletion strains, locus YOR231W, strain MKK1, stronger effect = lower value 0.817 | S. cerevisiae deletion strains, locus YOR329C, strain SCD5, stronger effect = lower value 0.947 | S. cerevisiae deletion strains, locus YPL031C, strain PHO85, stronger effect = lower value 0.881 | S. cerevisiae deletion strains, locus YPL153C, strain RAD53, stronger effect = lower value 0.867 | S. cerevisiae deletion strains, locus YPL204W, strain HRR25, stronger effect = lower value 0.876 | S. cerevisiae deletion strains, locus YPL209C, strain IPL1, stronger effect = lower value 0.935 | S. cerevisiae deletion strains, locus YPR025C, strain CCL1, stronger effect = lower value 0.937 | S. cerevisiae deletion strains, locus YPR106W, strain ISR1, stronger effect = lower value 0.929 | S. cerevisiae deletion strains, locus YPR111W, strain DBF20, stronger effect = lower value 0.925 | S. cerevisiae deletion strains, strain NNK1, stronger effect = lower value 0.934 | S. cerevisiae deletion strains, strain TSCII, stronger effect = lower value 0.941
active: [5] 0.644 | S. cerevisiae deletion strains, locus YLR113W, strain HOG1, stronger effect = lower value 0.715 | S. cerevisiae deletion strains, locus YPL256C, strain CLN2, stronger effect = lower value 0.694
